Bioassay records deposited in PubChem by National Center for Advancing Translational Sciences (NCATS).
In the library only some 2.4% were active in any assay of this set; here they are far more common.
D2 PAM-1 = human D2 receptor positive allosteric modulation; DiscoveRx D2 beta-arrestin cells, luminescence, 90 min; 100% = 57 uM dopamine signal; potentiation, % (concentration not given with the values); 0.23% of 360,000 active; AID 624464; in the data active = potentiation above about 50%; inconclusive = mostly about 30% to 49%
Target sequence (P14416 whole entry, looked up): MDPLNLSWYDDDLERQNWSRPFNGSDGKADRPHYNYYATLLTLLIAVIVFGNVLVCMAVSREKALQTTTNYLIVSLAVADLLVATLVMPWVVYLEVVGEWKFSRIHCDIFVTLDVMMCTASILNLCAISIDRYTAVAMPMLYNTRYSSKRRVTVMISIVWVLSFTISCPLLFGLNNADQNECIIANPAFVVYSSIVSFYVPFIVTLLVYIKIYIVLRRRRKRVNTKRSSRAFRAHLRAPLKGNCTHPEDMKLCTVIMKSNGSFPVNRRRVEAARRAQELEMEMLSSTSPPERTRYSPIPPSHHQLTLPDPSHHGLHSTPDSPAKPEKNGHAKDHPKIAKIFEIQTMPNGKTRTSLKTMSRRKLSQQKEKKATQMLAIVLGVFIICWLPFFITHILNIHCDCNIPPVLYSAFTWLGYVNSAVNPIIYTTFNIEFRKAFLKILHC
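PathHunter D2 cells, attached overnight at 37 deg C, received compound in DMSO plus dopamine at EC20 (50 nM final) for 90 min at 37 deg C. Beta-arrestin recruitment was read as luminescence after 1 h with detection reagent at ambient temperature.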
D2 ag-1 = agonists of human D2 dopamine receptor (beta-arrestin). activation, % (no concentration beside the values). DiscoveRx PathHunter D2 beta-arrestin, luminescence, 90 min; 100% = 57 uM dopamine signal. P14416. AID 624465. 0.084% of 360,000 active; in the data active = activation above about 40%; inconclusive = between about 15% and that limit
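DiscoveRx PathHunter D2 beta-arrestin cells (2,100/well) attached overnight, then compound-stimulated 90 min at 37 C in HBSS/10 mM HEPES/0.1% Tween-20 buffer; beta-galactosidase complementation read by luminescence after 1 h at ambient temperature. Dopamine 57 uM final (EC100) as control.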
D2 PAM-2 = positive allosteric modulators of human D2 dopamine receptor; P14416; HEK293 T-REx D2, calcium flux, EC20 dopamine potentiation; potentiation, % at 10 µM; 0.34% of 340,000 active;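 active = potentiation over 3 SD above the plate norm, cut at about 30% in these data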; also: 0% is about no effect
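Tetracycline-induced HEK293 T-REx cells force-coupled to calcium signalling expressed D2; compounds were pin-added after a 10 s baseline, read kinetically 180 s, then an EC20 dopamine challenge followed with a further 180 s calcium read.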
D2 ag-2 = activates the human D2 dopamine receptor | HEK293 T-REx D2 cells, calcium flux agonist mode | activation, % at 2 µM | 0.53% of 340,000 active;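 active = activation over 3 SD above normal in the single-dose calcium agonist read, cut at about 30% in these data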; also: 0% is about no effect
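In this primary screen, compounds producing a positive calcium signal within 180 s of addition to tetracycline-induced, force-coupled HEK293 Trex D2 cells are flagged; cells are dye-loaded with a no-wash calcium kit beforehand.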
D2 antag = antagonizes the human D2 dopamine receptor. HEK293 TREx D2 cells, calcium flux, dopamine EC80. inhibition, % at 10 µM. 2% of 340,000 active. AID 485344; in the data active = inhibition above about 30%; inactive = below that, where a call was filed; also: 0% is about no effect
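Read-out: kinetic calcium fluorescence (1 cycle/s) in inducible HEK293 T-REx D2 cells after an EC80 dopamine addition that followed 180 s compound preincubation. Loss of the dopamine response indicates antagonism.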
Starred values were filed as active, the others as inactive; ? = inconclusive; / = no result given.

SMILES	D2 PAM-1	D2 ag-1	D2 PAM-2	D2 ag-2	D2 antag
COc1ccc2c(C(=O)CN3CCN(c4ccccc4)CC3)c[nH]c2c1	-14	10	-15	56*	41*
COC(=O)c1ccc(C(=O)OC)c(NC(=O)CN2CCN(c3ccccc3)CC2)c1	-16	-3	7	0	-35
COc1ccccc1N1CCN(C(=O)c2cc3c(=O)n(C)c4ccccc4c3s2)CC1	/	/	10	-1	/
COc1ccc(NC2=NC3(CCCCC3)N=C(N)N2)cc1	-27	-2	18	0	-22
O=C(c1ccccc1)N1CCCCC(Cl)C1=O (stereo unspecified)	-9	-2	-2	2	31*
CCOc1ccc(C(C)NC(=S)NC2CCCCC2)cc1OCC (stereo unspecified)	-12	-4	-6	-1	41*
CCN(CC)c1ccc2cc(C(=O)Nc3ccccn3)c(=O)oc2c1	0	0	5	39*	2
CCOC(=O)c1cnc2ccc(OC(F)(F)F)cc2c1Nc1ccccc1C(=O)O	/	/	18	0	/
O=C(CSc1nc(O)c(C2CCCCC2)c(=O)[nH]1)N1CCOCC1	-10	-2	-12	0	43*
COc1ccc(C2CCCN2C(=O)c2cccs2)cc1 (stereo unspecified)	-8	-5	-14	0	78*
COc1ccc(-c2cc(C(=O)Nc3cccc(O)c3)on2)cc1OC	/	/	5	1	/
COC(=O)c1ccc2nc(C)cc(Nc3cccc(Cl)c3C)c2c1	/	/	/	-2	/
CCOC(=O)/C(=C\c1ccc(OC)c(OC)c1)C(=O)c1cccnc1	-5	-2	40*	3	2
O=C(CSc1nncs1)NC1CCCCCCC1	-4	-4	12	-1	31*
N#C/C(C(N)=O)=c1/ccc2c(c1)N1C3=C(CCCC3)CC3CCCCC31N=2 (stereo unspecified)	0	3	12	-1	22
COc1ccccc1-n1nnnc1SCc1ccccc1	-17	5	-6	-1	12
CCCCc1ccc(NC(=O)Cn2cnc3c2c(=O)n(C)c(=O)n3C)cc1	/	/	-15	1	/
CCCOc1ccc(C(=O)NCC(c2cccs2)N(C)C)cc1 (stereo unspecified)	-1	-2	-10	-1	14
CC(C)CC(NS(=O)(=O)c1ccccc1)C(=O)O (stereo unspecified)	-14	-4	-6	0	-1
Cc1c(Cc2ccccc2)sc(/N=C/c2c(O)ccc3ccccc23)c1C(N)=O	57*	-2	-9	1	-7
O=C(NC1CCN(S(=O)(=O)c2ccc(Cl)cc2)CC1)C1CCCCC1	-12	0	-6	2	-10
CC1CC(C)CN(C(=O)COC(=O)c2ccc([N+](=O)[O-])o2)C1 (stereo unspecified)	12	5	-2	0	31*
Cc1nc2c(C(=O)NCCc3ccc(Cl)cc3)c[nH]n2c(=O)c1Cc1ccccc1F	/	/	-16	/	/
O=C1NC(=Nc2ccccc2)SC1Cc1ccccc1 (stereo unspecified)	-3	-2	41*	-1	0
CCCCN1C(=O)C(O)(CC(=O)c2ccccc2OC)c2ccccc21 (stereo unspecified)	-3	-3	-11	0	33*
SMILES	D2 PAM-1	D2 ag-1	D2 PAM-2	D2 ag-2	D2 antag
NC(c1csc(Nc2ccc(C(=O)NCCO)cc2)n1)C1CCCCC1 (stereo unspecified)	-19	-3	/	/	/
COc1ccc(S(=O)(=O)N2CCC(C(=O)NCCN3CCOCC3)CC2)cc1OC	-6	-8	-4	0	-9
Clc1ccc(-c2c[n+](Cc3ccc(Cl)c(Cl)c3)c3n2CCC3)cc1	/	/	-20	-1	41*
CCOC(=O)CSc1nc2sc3c(c2c(=O)[nH]1)CCCC3	-7	1	0	0	6
O=C(CSc1nnc(NC(=O)c2cccc(F)c2)s1)NCC1CCCO1 (stereo unspecified)	-3	-1	11	/	/
Cc1cccc(NC(=O)CCNC(=O)c2ccccc2)c1	-2	0	6	-4	35*
Cn1c(=O)oc2cc(S(=O)(=O)N3CCOCC3)ccc21	21	0	-13	0	46*
